# Source: ChEMBL document CHEMBL1157539, “Thousands of chemical starting points for antimalarial lead identification” (Nature, 2010)
# The full ranking holds about 13,000 compounds; the median of “IFI” is about 4, and the highest 2% start at about 17. The sample as a whole holds a higher share of the highest values than the screen did.
# Assay: GSK_TCMDC: Inhibition Frequency Index (IFI). The number of non-kinase HTS assays where a compound showed > 50 % inhibition, expressed as a percentage of the number of such assays in which the compound was tested
# Type: functional
row,SMILES,IFI [%]
1,O=C(C=Cc1ccc(Cl)c(Cl)c1)NCCCCCN1CCCC(CCCNS(=O)(=O)c2cccc3cccnc23)C1 (configuration not stated),5.8
2,O=C(Nc1cccc([N+](=O)[O-])c1)Nc1cccc(C(F)(F)F)c1,12.4
3,C[C@H](Cc1ccc(OCCCCCOc2ccc(C[C@@H](C)NC[C@H](O)c3cccc(Cl)c3)cc2)cc1)NC[C@H](O)c1cccc(Cl)c1,20.9
4,Fc1ccc2[nH]c(-c3cccc(-c4ccc(CNCC5CCCO5)cc4)c3)nc2c1 (configuration not stated),5.88
5,COc1cc(NC(=O)c2sc(-c3ccc(Cl)cc3)cc2NC(=O)c2cccnc2)ccc1OCCN1CCCC1,7.19
6,CCOc1ccc(C(Cc2ccccc2)NC(=O)c2cccnc2)cc1OCC (configuration not stated),0.83
7,Oc1ccc(CCNc2nc(NCCOc3ccccc3-c3ccccc3)nc(N3CCNCC3)n2)cc1,20
8,CC1(CCN2CCC(c3c[nH]c4cnccc34)CC2)CCCc2c(Br)cccc2C1=O (configuration not stated),8.51
9,CCCCNc1nc(NCCCC)c2c(C)c(Cc3ccccc3)c(NCCCC)nc2n1,16.1
10,NCCCN(Cc1ccc(Cl)c(Cl)c1)C(=O)Nc1ccc(Cl)c(Cl)c1,17.7
11,Cc1cccc2nc(-c3cccc(-c4ccc(NC(=O)Nc5ccc(Cl)c(Cl)c5)cc4)c3)[nH]c12,7.07
12,Cc1cc(N2CC=CCC2)nc(NC(=N)Nc2ccc(Cl)cc2)n1,4.29
13,O=C(Nc1ccc(N2CCC(Nc3ccccn3)CC2)cc1)c1cnc(Cl)c(Cl)c1,17.4
14,COc1ccc2ncc(F)c(CCN3CC[C@@H](CNCc4nc5c(cc4C)SCC(=O)N5)C3)c2n1,5.83
15,N=C(N)Nc1nccc(NCc2ccccc2)n1,5.3
16,Cc1cccc2nc(-c3ccc(-c4cccc(NC(=O)Nc5ccc(F)c(F)c5F)c4)cc3)[nH]c12,2.91
17,Cc1ccc(C(C(=O)Nc2ccc(N3CCNCC3)c(Cl)c2)c2ccccc2)cc1 (configuration not stated),18.6
18,c1ccc(CCNc2ncnc3c2[nH]c2ccccc23)cc1,23.9
19,CN/C(=N\O)NCCN(C)C,1.43
20,CC(Oc1cc(-n2cnc3ccc(NC(=O)CCN4CCCCC4)cc32)sc1C(N)=O)c1ccccc1Cl (configuration not stated),9.35
21,O=C(/C=C/c1ccc(Cl)c(Cl)c1)NCCCCCN1CCC(CCNC(=O)/C=C/c2ccc(Cl)c(Cl)c2)CC1,11.2
22,Oc1c(CN2CCC(Cc3ccccc3)CC2)cc(Cl)c2cccnc12,18.8
23,Fc1ccc2[nH]c(-c3cccc(-c4ccc(CNCCc5ccncc5)cc4)c3)nc2c1,9.71
24,O=C(Nc1ccc(Cl)c(C(F)(F)F)c1)Nc1ccc(Cl)c(C(F)(F)F)c1,12.7
25,Fc1ccc2[nH]c(-c3cccc(-c4ccc(CN5CCC(CCN6CCCCC6)CC5)cc4)c3)nc2c1,8.33

row,SMILES,IFI [%]
1,FC(F)(F)c1ccc2[nH]c(-c3ccc(-c4cccc(CNCC5CCCO5)c4)s3)nc2c1 (configuration not stated),7.92
2,CC(=O)Nc1ccc(Cl)c(Cl)c1,0
3,Cc1cc2nc(-c3ccc(/C=C/C(=O)NC4CCN(Cc5ccccc5)CC4)cc3)[nH]c2cc1C,3.76
4,CCC(C)c1ccc(NC(=O)Nc2ccnc3ccccc23)cc1 (configuration not stated),10.2
5,O=S(=O)(NCCN1CCCC1)c1ccc(-c2cccc(CNCc3ccsc3)c2)s1,6.9
6,Cc1nc(-c2ccc(-c3ccc(NC(=O)c4coc5ccc(N6CC(C)N(C)C(C)C6)cc45)cc3)c(C)c2)no1 (configuration not stated),4.08
7,O=C(Nc1ccc(-c2nc3ccccc3[nH]2)cc1)c1ccc(N2CCCC2)c([N+](=O)[O-])c1,0.99
8,COc1ccc2c(c1CCNCCCCNCCc1c(OC)ccc3c1CCCC3)CCCC2,18.3
9,COc1ccc2ncc(F)c(CCN3CC(O)C(CNCc4ccccc4)C3)c2n1 (configuration not stated),2.94
10,O=C(Nc1cc(F)cc(F)c1)N[C@H]1CCN(CCCCCNC(=O)C2CC2c2ccc(Cl)c(Cl)c2)C1 (some centres not stated),13.6
11,O=C(N[C@@H](Cc1ccccc1)[C@H](O)CNCCC(F)(F)F)c1cccc(CCC2CC2)c1,6.1
12,O=C(Nc1ccc(F)cc1)c1cnc(N2CCN(c3ccncc3)CC2)c(Cl)c1,8.51
13,Nc1nccc2ccc(-c3cccc(O)c3)cc12,7.14
14,O=C(N[C@H]1CCN(CCc2ccc(O[C@H]3CCNC3)c(F)c2)C1)c1ccc(Cl)c(Cl)c1,6
15,Nc1nc(N)c2c3c(ccc2n1)NCCC3,2.48
16,O=S(=O)(Nc1cccc(CCN2CCCCC2CCN2CCCC2)c1)c1ccc2ccccc2c1 (configuration not stated),13.1
17,NC(=O)C1CCN(Cc2ccc(-c3ccc(-c4nc5cc(F)ccc5[nH]4)cc3)cc2)CC1,4.72
18,O=C1Nc2cccc3c2C1(CCCCN1CCC(c2c(-c4ccc(F)cc4)[nH]c4ccccc24)CC1)CCC3 (configuration not stated),7.91
19,COc1ccc(S(=O)(=O)NCC2CCCN(CCCCCNC(=O)/C=C/c3ccc(Cl)c(Cl)c3)C2)cc1 (configuration not stated),9.22
20,Cc1ccc(NC(=O)Nc2ccc(Cl)cc2)cc1-c1cccc(C(=O)Nc2ccc(F)cc2)c1,15.9
21,COc1ccccc1C1CCN(C2CCC(NC(=O)c3cc4ccccc4[nH]3)CC2)CC1 (configuration not stated),16.4
22,COc1ccc(CNCc2cccc(-c3ccc(-c4nc5cccc(C)c5[nH]4)s3)c2)cc1,10.4
23,O=C(Nc1ccc(Oc2ccc(OC(F)(F)F)cc2)cc1)c1ccco1,5.22
24,COc1cccc(OC)c1CN1CCC(N(C)CCCCCCCCN2CCC(OC(=O)Nc3ccccc3-c3ccccc3)CC2)CC1,13.1
25,Cc1nnsc1C(=O)Nc1cccc(-c2cccc(-c3nc4cc(F)ccc4[nH]3)c2)c1,6.42

row,SMILES,IFI [%]
1,CC(C)(C(=O)Nc1ccc(C2CCC(NCC3CC3)CC2)c(Cl)c1)c1cccc(OC(F)F)c1 (configuration not stated),23.4
2,CCC(C)(C)c1ccc(S(=O)(=O)Nc2ccc(Cl)c(OCCN3CCCCC3)c2)cc1,43.1
3,Cc1ccc(O)cc1C[C@@H]1C(=O)CC[C@@]2(C)[C@H]1CC[C@]2(C)O,0
4,Cc1ccc(NC(=O)c2cnc(N3CCN(c4ccncc4)CC3)c(Cl)c2)cc1,11.9
5,O=C(Nc1ccc(C(=O)Nc2ccc(C3=NCCN3)cc2)cc1)Nc1ccc(C2=NCCN2)cc1,5.84
6,CC(C)(C)c1ccc(-c2cc(C(=O)N[C@@H](CO)C(=O)O)on2)cc1.CC(C)(C)c1ccc(-c2nocc2C(=O)N[C@@H](CO)C(=O)O)cc1,0
7,COc1ccc(-c2ccc(NC(=O)c3cccc(Cl)c3)cc2)cc1CN1CCN(C)CC1,7.84
8,Oc1ccc(CCNc2nc(NCc3ccc4cc(Cl)ccc4c3)nc(N3CCNCC3)n2)cc1,17.2
9,N#Cc1cccc(C(=O)Nc2cccc(-c3ccc(C(=O)Nc4cccnc4)cc3)c2)c1,7.46
10,CCCCc1ccc(S(=O)(=O)Nc2ccc3c(c2)CCN(Cc2c[nH]c4cnccc24)CC3)cc1,19.4
11,COc1ccc(CNC2CCN(C)CC2)cc1-c1cccc(S(=O)(=O)NCc2ccccc2)c1,11
12,CCCCCCN1CCCN(Cc2ccc(C(=O)Nc3ccc(CC)cc3)cc2)CC1,13.5
13,C=CC(C)C1OC(=O)c2cc(OC)cc(OC)c21 (configuration not stated),27
14,NC(=O)c1cccc(C(=O)Nc2cccc(-c3ccc(-c4nc5cc(C(F)(F)F)ccc5[nH]4)cc3)c2)c1,6.67
15,COc1ccc(NC(=O)c2ccc(-c3ccc(-c4cccnc4)cc3)c(C)c2)cc1OCCN(C)C,6.9
16,CCCCOc1c(CCNCCCCNCCc2cc(F)c3ccccc3c2OCCCC)cc(F)c2ccccc12,19.6
17,CCn1c(-c2nonc2N)nc2c(-c3cccc(NC(=O)Nc4ccc(Cl)cc4)c3)ncc(OCCCN)c21,19.3
18,CCOC(=O)C(CO)NC(=O)c1ccc([N+](=O)[O-])o1 (configuration not stated),1.41
19,N=C(NCCCCCCCCNC(=N)Nc1ccc(Cl)cc1)Nc1ccc(Cl)cc1,3.65
20,Cc1cc(OCC2CCN(c3ncc(C(=O)NC4CC4)cc3Cl)CC2)ccc1F,9.8
21,CCN1CCC(N(Cc2ccc(-c3ccc(C(F)(F)F)cc3)cc2)C(=O)Cn2c(SCc3ccc(F)cc3)nc(=O)c3c2CCC3)CC1,12.5
22,CC(C)(C)C(=O)Nc1ccc(N2CCN(C(c3ccccc3)c3ccccc3)CC2)c(Cl)c1,3.51
23,Cc1[nH]c(C)c(-c2ccc(-c3ccccc3C(F)(F)F)nc2)c(=O)c1Br,0.92
24,NC(=O)COc1c(C2CCN(CCCCNC(=O)c3ccc(-c4ccc(Cl)cc4)c(O)c3)CC2)ccc2c1CCCC2,13.8
25,c1ccc2c(NCCCCCCCNc3ccnc4ccccc34)ccnc2c1,11.3

row,SMILES,IFI [%]
1,NC1=NC2(CCCCC2)N(OCCCCCCc2ccccc2)C(N)=N1,23.9
2,Cc1cccc2nc(-c3ccc(-c4ccc(NC(=O)C5CCN(C)CC5)cc4)cc3)[nH]c12,4.24
3,Cc1ccccc1C1CCN(C2CCC(NC(=O)c3cc(-c4ccc(Cl)cc4)cs3)CC2)CC1 (configuration not stated),22.4
4,Cc1ccc2[nH]c3c(NCCN(C)C)ncnc3c2c1,0
5,O=C(Nc1ccccc1)Nc1cccc(-c2cccc(-c3nc4cc(F)ccc4[nH]3)c2)c1,3
6,CCNC(=O)Nc1cccc(-c2cccc(-c3nc4cccc(C)c4[nH]3)c2)c1,5.05
7,CN(C)CCCNc1ncnc2c1[nH]c1ccc(F)cc12,2.14
8,O=C(Nc1ccc([N+](=O)[O-])cc1Cl)c1cc2ccccc2cc1O,12.8
9,Cc1c(Cl)cccc1S(=O)(=O)Nc1cccc(CCN2CCC(N3CCCCC3)CC2)c1,14.3
10,CN1CC[C@@H](Oc2cc(NC(=O)Nc3ccc(Cl)c(C(F)(F)F)c3)ccc2Cl)C1,7.63
11,Cc1ccc2c(=NN=Cc3cccc(F)c3)cc(C)[nH]c2c1,5.15
12,O=c1[nH]ccc2nc(N[C@@H]3CCNC3)nc(Nc3ccc4c(c3)S(=O)(=O)CC4)c12,0
13,COc1ccccc1NC(=O)c1cc(C(=O)c2cc(Cl)ccc2O)cn(-c2ccccc2OC)c1=O,0.97
14,C=CCC1OC(=O)c2cc(OC)cc(OC)c21 (configuration not stated),33.6
15,CCn1c(-c2nonc2N)nc2c(-c3cccc(Cl)c3)ncc(OCCCNCc3cnc(C)nc3N)c21,7.62
16,CCCNCc1ccc(-c2ccc(CN(CCOC)C(=O)CCC(=O)c3ccc(OC)c(F)c3)cc2)nc1,0.7
17,C=CCn1ccc2c3c(N)nc(N)nc3ccc21,6.4
18,Cc1sc(NC(=O)c2ccc([N+](=O)[O-])cc2Cl)c(C(N)=O)c1C,0.75
19,FC(F)(F)c1cccc(Nc2nc3nonc3nc2NC2C3CC4CC(C3)CC2C4)c1 (configuration not stated),20.6
20,CC1(C)NC(N)=NC(=N)N1OCCOc1ccc(Cc2ccccc2)cc1,4.41
21,Cc1ccc(NC(=O)Nc2ccccc2)cc1-c1ccc(C(=O)Nc2ccncc2)cc1,25.7
22,Cc1ccc(NC(=O)c2ccc(Cl)c(Cl)c2)cc1-c1ccc(C(=O)Nc2ccncc2)cc1,8.82
